Source: PubChem (National Center for Advancing Translational Sciences (NCATS))
Only some compounds are listed: those with a hit (about 21% of all), similar ones and a draw of the others.
Cycloheximide cs = counter-screen for Shiga toxin inhibitors: cycloheximide protein synthesis inhibition; cell reporter, cycloheximide protein synthesis inhibition counterscreen; max response, %; 12% of 300,000 active; AID 2314; in the data active = max response mostly above about 13%, no sharp cut-off; inactive = mostly below about 14%; note: read at 38.3 µM for the half of the compounds with a filed dose; 0% is about no effect
Pf growth 48h = inhibits P. falciparum growth in the first generation, 48 h | P. falciparum luciferase growth in erythrocytes, 48 h | Potency, µM (top dose mostly 28.7 µM), without a hit: top-dose activity change, negative = inhibition, most hits filed as inhibitors | 5.9% of 310,000 active | AID 504832; note: potency is the fitted concentration of half-maximal effect; % is set by controls: 0 for no effect and ±100 for the full control effect
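Here the parasites carry a stable luciferase gene and grow inside erythrocytes in Albumax-based RPMI medium with compound for one erythrocytic cycle. Activity is scored as loss of luminescent signal.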
Pf growth 96h = inhibits malaria parasite growth, 96 h; P. falciparum luciferase reporter growth, 96 h; Potency, µM (titrated, usually from 28.7 µM), without a hit: at the top dose activity change, negative = inhibition, most hits filed as inhibitors; 6.9% of 320,000 active; AID 504834; note: potency is the fitted concentration of half-maximal effect; % is set by controls: 0 for no effect and ±100 for the full control effect
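Erythrocytes infected with luciferase-expressing P. falciparum were dispensed at 2% hematocrit and 0.05% parasitemia (final), then incubated with compounds 96 hours at 37 C in 5% CO2. Luminescence after detection reagent addition reported growth.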
Shiga toxin inh = Shiga toxin inhibition. 9.2% of 290,000 active. AID 2315. inhibition, % at 38.7 µM. Vero cells, Shiga toxin protein synthesis inhibition reporter; in the data active = inhibition mostly above about 28%, no sharp cut-off; inactive = mostly below about 43%; note: 0% is about no effect
* hit, by the source's call; i = inactive; ? = inconclusive; . = not tested or not shown; + = active, no number; [ ] = dose if it differs, or a comment. Unless noted, calls come from the whole dose curve; as a rule, active = well fitted inhibition curve with a large enough effect; inconclusive = small, poorly fitted or top-dose-only effect, or another doubt; inactive = no such curve, though single readings can be large or run the other way.

SMILES	Cycloheximide cs	Pf growth 48h	Pf growth 96h	Shiga toxin inh
Cc1ccc(C(=O)N2CCN(S(=O)(=O)N3CCCCCC3)CC2)cc1	-4	7%	-4%	-8
COc1cccc(C(=O)NCCNC(=O)c2ccc(C)nc2)c1	-4	5%	?	-4
O=C1CCCC2=C1C1c3ccccc3C(=O)N1c1ccc(C(=O)c3ccccc3)cc1N2 (stereo unspecified)	-3	2.3µM*	89%	3
CN1C(=O)/C(=C\c2ccco2)N=C1c1ccc(Cl)cc1Cl	28*	4%	21%	74*
Cc1ccc(F)cc1NC(=O)CCOc1ccccc1	2	0%	6%	4
Cc1ccc(S(=O)(=O)/N=C2/C=C(Sc3ncn[nH]3)C(=O)c3ccccc32)c(C)c1	19*	2.1µM*	-23%	16
O=C(O)CC1=C(Nc2ccccc2)C(=O)N(c2ccccc2)C1c1ccc(F)cc1 (stereo unspecified)	52*	88%	85%	99*
Cn1c(NCc2c[nH]c3ccccc23)nc2ccccc21	15*	63%	8%	70
Cc1cccc(C)c1NC(=S)N(CCCN1CCCCC1)Cc1ccco1	-6	-20%	?	-6
Cc1c(CCO)sc[n+]1CC(=O)OCCC12CC3CC(CC(C3)C1)C2	-2	5.2µM*	1µM*	1
COc1cccc(NC(=O)CSc2nc3scc(C)c3c(=O)[nH]2)c1	-5	12%	8%	-5
O=[N+]([O-])c1ccc2nc(N3CCCC3)sc2c1	29*	14%[0.00184 µM]	173%	68*
Cc1ccc(OC(C)C(=O)Nc2ccc(F)cc2)c([N+](=O)[O-])n1 (stereo unspecified)	.	-28%	24%	.
CCCNC(=O)COC(=O)c1ccccc1C(=O)c1ccc(Cl)c([N+](=O)[O-])c1	60*	?	13%	41
O=C(COC(=O)c1cc2ccccc2oc1=O)Nc1ccc(F)cc1F	52*	54%	53%	118*
Cc1cc(C)c2c(n1)sc1c(O)cc(=O)[nH]c12	-1	18%	7.4µM*	6
O=C(CSc1nnnn1-c1cccnc1)Nc1cccc(Cl)c1	4	4%	45%	-2
Cc1nnc(SCCn2c(N3CCN(Cc4ccccc4)CC3)nc3c2c(=O)[nH]c(=O)n3C)s1	-2	?	7.4µM*	-8
OCC#CCSc1nnc(-c2cccc3ccccc23)o1	.	11%	1%	.
NC(=S)NNc1c(F)c(F)c(F)c(F)c1F	6	?	15%	-6
CCOc1ccc(CNC(=O)c2ccc(NC(=O)C3=CSCCO3)cc2)cc1	34*	0%	?	20
CC(Sc1nncn1C)C(=O)Nc1nnc(-c2ccccc2)s1 (stereo unspecified)	23*	26%	15%	46*
Cc1ccc(S(=O)(=O)N(C)CC(=O)Nc2nnc(CC(C)C)s2)cc1	-1	-4%	21%	-5
COc1ccc(-c2c(C#N)c(N)nc3sc(C(=O)c4ccccc4)c(N)c23)cc1	-3	9.3µM*	-10%	10
C/C(=N\Nc1nccnc1Cl)c1ccc(O)cc1	26*	24%	7.4µM*	29*
SMILES	Cycloheximide cs	Pf growth 48h	Pf growth 96h	Shiga toxin inh
COc1ccc(/C=C2\SC(=S)N(N3CCOCC3)C2=O)c(OC)c1	-2	-7%	23%	1
Cc1ccc2nc3c(c(Nc4ccc(O)cc4)c2c1)CCC3	2	2.3µM*	-87%	21
CN1CCCN(S(=O)(=O)c2cccc(C#N)c2)CC1	5	33%	-8%	-4
Cc1csc(SCC(=O)NC2CCC(C)CC2)n1 (stereo unspecified)	.	8%	2%	.
O=C(CCC1CCCCC1)NCc1ccc(F)cc1	23*	45%	?	+
Cc1ccc(S(=O)(=O)CCNC(=O)Cc2ccc(Cl)cc2)cc1	-1	-25%	-7%	-1
CCn1c(SCC(=O)N2c3ccccc3Sc3ccccc32)nc2c1c(=O)n(C)c(=O)n2C	-4	0%	13%	-8
Cc1ccc(S(=O)(=O)NC(=O)COc2ccc(Cl)cc2Cl)cc1	-2	13%	24%	-4
Cc1ccc(S(=O)(=O)Nc2cc(C(F)(F)F)ccc2N2CCOCC2)c(C)c1	-4	?	12µM*	14
O=C(CN1CCN(c2ccc(O)cc2)CC1)N1CCc2ccccc21	-4	-20%	?	-6
Cc1cccc2sc(NC(=O)C3CC3)nc12	23*	31%	32%	40*
CC1CCCCC1NC(=O)CCNS(=O)(=O)c1ccc(Cl)cc1 (stereo unspecified)	-1	?	3%	-4
CCC(C)(C)NC(=O)CN(C(=O)CCC(=O)Nc1nccs1)c1ccccc1C	-1	-24%	10µM*	-4
Cc1cc2ncn(/N=C/c3ccc([N+](=O)[O-])s3)c2cc1C	4	2.6µM*	3.7µM*	-10
CC(=O)c1cnc2nc(SCc3ccccc3)nn2c1C	35*	88%	-28%	47*
CCCCn1c(-c2ccc(Br)cc2F)nc2c1c(=O)[nH]c(=O)n2CC(C)C	-1	10µM*	?	-10
Cn1c(=O)c(-[n+]2ccccc2)c([O-])c2ccccc21	-2	.	-27%	-5
COc1cc(/C=N/NS(=O)(=O)c2ccc3ccccc3c2)ccc1OCc1ccc(C(=O)O)cc1	63*	478%	i	119*
N/C(=N\OC(=O)c1ccc([N+](=O)[O-])cc1Cl)c1ccccn1	14*	117%	?	32
Cc1[nH]c2ccccc2c1-c1nc(-c2ccc(Cl)cc2)nnc1-c1ccccc1	13	-6%	52%	-1
CCc1ccc(CN(C)CC(=O)Nc2ccc(S(=O)(=O)N3CCOCC3)cc2)cc1	.	10µM*	?	.
CCOc1ccc(/C(O)=C2/C(=O)C(=O)N(c3ccccn3)C2c2ccc(F)cc2)c(C)c1 (stereo unspecified)	-1	3%	27%	1
Clc1ccc(-n2nnnc2-c2cnc3ccccc3c2-c2ccccc2)cc1	-3	5.2µM*	10µM*	-9
CCCCCOc1ccc(/C=c2\sc3ncnn3c2=O)cc1	0	27%	-10%	-22
Cc1occc1C(=O)NNC(=O)Nc1ccc(Cl)c(Cl)c1	13*	9%	?	22
SMILES	Cycloheximide cs	Pf growth 48h	Pf growth 96h	Shiga toxin inh
COc1ccc(C(=O)NC(=S)NCc2ccccc2)cc1OC	-1	-8%	10%	1
N/C(=N\OC(=O)COc1ccc2ccccc2c1)c1cccnc1	24*	34%	39%	52*
Cc1ccc(C(=O)N/N=C\c2ccc(OC(=O)c3cccc(F)c3)cc2)cn1	-3	-22%	?	-3
CCCCN(C(=O)Cc1ccc2c(c1)OCCO2)c1c(N)n(CCC)c(=O)[nH]c1=O	.	-22%	?	.
CN(C)CCNC=C(C(=O)Nc1ccc(Cl)cc1Cl)C(=O)Nc1ccc(Cl)cc1Cl	-4	3.3µM*	1.9µM*	7
CN(C(=O)COc1ccccc1C(=O)NCCc1ccccc1)c1ccccc1	30*	22%	126%	70*
Cc1ccc(-c2csc(NC(=O)c3cccc(S(=O)(=O)N4CCN(C)CC4)c3)n2)cc1	-2	10%	7.4µM*	-3
